Experimental data published in PubChem BioAssay (NCI).
Several values for one entry are separate records, joined by “and”; a condition that tells them apart may be missing. Equal entries are not always repeated. Compounds without any hit were thinned out: in the full panel of roughly 83,000, 20% have a hit.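 Treatment: one concentration, 48 hours, 96-well format. Scoring: percent growth, with anything below 10 considered active.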 Activity calls are given as the source filed them.

System: HL-60(TB) leukemia
Assay: NCI-60 one-dose screen, 48 h (100 = growth as untreated, 0 = no growth, -100 = all killed)
Conditions: 10 µM unless noted

SMILES	growth
O=C(N/N=C/c1ccccc1)N/N=C/c1ccccc1	95.3% (inactive) and 98.4% (inactive)
CCN(CC)CCCNc1ccc(Nc2ccc(OC)cc2)cc1	-48.7% (active)
Nc1cccc(Nc2cc(S(=O)(=O)O)c(N)c3c2C(=O)c2ccccc2C3=O)c1	105% (inactive)
Nc1nc(=S)c2ncn(C3OC(COC(=O)c4ccc(Cl)cc4)C(OC(=O)c4ccc(Cl)cc4)C3OC(=O)c3ccc(Cl)cc3)c2[nH]1 (centres undefined)	93.7% (inactive)
NC(=O)c1cccc(-n2ccc3cc(NC(=O)Nc4ccc(Cl)c(C(F)(F)F)c4)ccc32)n1	99.3% (inactive)
COc1ccc(/C(C)=C(\c2ccc(Cl)cc2)c2ccc(OCCN3CCCCC3)cc2)cc1F	-14% (active)
Cc1nc2ncnc(Cl)c2[nH]1	75.4% (inactive)
COc1ccc(-n2ncn(CCCCCCn3cnn(-c4ccc(OC)cc4)c3=O)c2=O)cc1	86.7% (inactive)
CC(C)CC1NC(=O)C(CC(C)C)N(CO)C1=O (centres undefined)	106% (inactive)
NC(=O)NO	82.9% (inactive) and 72.8% (inactive)
Cc1cc(N2CCCCC2)nc(N(CCCNc2ccnc3cc(Cl)ccc23)Cc2ccco2)n1	-43.6% (active)
CC1(C)Cc2c(cn(Cc3ccccc3)c2-c2ccccc2)-c2oncc21	85.7% (inactive)
COc1cc(C(=O)C[n+]2ccccc2)ccc1OC(C)=O	101% (inactive)
COc1ccc2c(c1)C1=NN(C(=O)CO)[C@H](c3ccc(OC(F)(F)F)cc3)[C@@H]1CC2	104% (inactive)
O=C1Nc2ccccc2/C1=C\c1c(-c2ccc(F)cc2)nc2ccccn12	70.3% (inactive)
CN1CCN(C(=O)c2ccc(NC(=O)Nc3ccc(-c4nc(N5CCOCC5)c5cccn5n4)cc3)cc2)CC1	7.69% (active)
CC(C)C1=C(O)C2=C(C(=O)C1=O)[C@@]1(C)CCCC(C)(C)[C@@H]1CC2	56.4% (inactive)
Cc1ccc(S(=O)(=O)Nc2cccc(Cn3c(=O)[nH]c4ccc(Oc5ncccn5)cc4c3=O)c2)cc1	65.3% (inactive)
COc1ccc2nc(Cl)cc(C)c2c1	89.3% (inactive) and 9.88% (active)
COc1ccc(/C=C\c2cc(OC)c(OC)c(OC)c2)c(NS(=O)(=O)c2ccc(C(C)(C)C)cc2)c1O	6.05% (active)

SMILES	growth
N/C(=N\N=C\c1cc2ccccc2s1)N/N=C/c1cc2ccccc2s1	94.4% (inactive)
N=C1C(c2nc(-c3ccc(Br)cc3)cs2)=C(O)CN1CC1CCCO1 (centres undefined)	98.3% (inactive)
C/C(=N\N=C(/C)c1cccc([N+](=O)[O-])c1)c1cccc([N+](=O)[O-])c1	125% (inactive)
CCOC(=O)C1=CC(=O)CC(C)(C)O1	53.2% (inactive) and 69.6% (inactive)
CCCCN(CCCC)c1ccc(C(=O)O)cc1	104% (inactive)
CN(C)c1ccc(/C=C/c2ccnc3ccccc23)cc1N	43.5% (inactive)
CSc1nc2sc3cc(Cl)ccc3n2c(=N)c1C#N	121% (inactive)
O=C(Cc1ccccc1)NC(c1ccc(Cl)cc1)c1c(O)ccc2ccccc12 (centres undefined)	7.2% (active)
C1CN(SSN2CCOCC2)CCO1	35.6% [100 µM] (inactive)
O=C(CSc1nc(-c2ccccc2)[nH]c1S(=O)(=O)c1ccccc1)NC1CC1	101% (inactive)
CN(C)c1ccc2nc3ccc(N)cc3[n+](-c3ccccc3)c2c1	-5.21% (active) and 4.22% (active)
Cc1ccc2c(c1)C(=O)/C(=C\Nc1ccc(C(N)=O)cc1)C(O)O2 (centres undefined)	130% (inactive)
CCN(CC)CCCC(C)Nc1c2ccc(Cl)cc2nc2ccc(O)cc12 (centres undefined)	45.7% (inactive)
O=C(O)C1C2CCC1C(O)C2 (centres undefined)	94.6% (inactive) and 96% (inactive)
C(=C\c1nc2ccccc2[nH]1)/c1nc2ccccc2[nH]1	93.4% (inactive)
C=CCc1c(O)c(C(=O)/C=C/c2ccc(Cl)cc2)c(OC)c2ccoc12	25.4% (inactive)
c1ccc2c(c1)cnc1ccccc12	94.9% (inactive)
Cn1c2ccccc2c2nnc(NCCCCO)nc21	139% (inactive)
CC(=O)NCC(=O)c1ccc([N+](=O)[O-])cc1	103% (inactive)
